Screens from PubChem BioAssay.
ERAP1 HTS inh: inhibitors of human ERAP1 aminopeptidase | inhibition, % at 10.7 µM | Q9NZ08 | hit rate 0.15% among 340,000 | recombinant ERAP1, Leu-AMC fluorescence, 60 min;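 active = mean replicate inhibition of at least 30%, or all replicates individually reaching that 30% level; inactive = mean below 30% and not every replicate reaching it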;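 also: 0% = neutral control wells and 100% = L-leucinethiol positive control wells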
GSIS activator: primary screen for activators of insulin secretion dependent on glucose, INS-1E cells, GLuc reporter luminescence | INS-1E GLuc reporter insulin secretion, 2-3 h | activation, % at 16.6 µM | hit rate 0.61% among 370,000 | AID 743287;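 active = lowest replicate activation of at least 40%, so every replicate reaches that level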;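 also: 0% = median of neutral control wells and 100% = median of IBMX positive control wells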
MLL AF4-AF9 inh: blocks AF4 peptide binding to human AF9 | P42568 | AlphaScreen, biotin-AF4 peptide binding to FLAG-AF9 | inhibition, % at 10 µM | hit rate 0.47% among 350,000;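 active = every replicate reaching a set inhibition limit, whatever the replicate mean, cut at about 25% in these data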;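 also: 0% = plate neutral control median and 100% = total signal loss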
PGC1a acetyl inh: modulators of PGC1a acetylation; inhibition, % at 15.6 µM; U2OS PGC1a acetylation, AlphaScreen anti-acetyl-lysine; with virally co-expressed GCN5 acetyltransferase; hit rate 0.17% among 350,000; AID 651687;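 active = every replicate shows inhibition of at least 40%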;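 also: 0% = neutral control wells and 100% = positive control wells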
RAD54 branch: RAD54 (human) branch migration inhibition; inhibition, % at 10.4 µM; hit rate 0.14% among 360,000; RAD54 Holliday junction branch migration, FAM/BHQ fluorescence; Q92698; AID 602329;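 active = mean normalized replicate activity at least 40 and at least half of replicates scoring 40 or more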;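 also: 0% = median of neutral control wells and 100% = median of positive control wells; inhibitors cause a drop in the FAM fluorescence signal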
RAD52 inh: blocks human RAD52 DNA annealing | inhibition, % at 18.7 µM | hit rate 0.46% among 360,000 | P43351 | recombinant RAD52 DNA annealing, FRET fluorescence;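 active = every replicate showing at least 50% inhibition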
Target sequence (P43351 whole entry, looked up): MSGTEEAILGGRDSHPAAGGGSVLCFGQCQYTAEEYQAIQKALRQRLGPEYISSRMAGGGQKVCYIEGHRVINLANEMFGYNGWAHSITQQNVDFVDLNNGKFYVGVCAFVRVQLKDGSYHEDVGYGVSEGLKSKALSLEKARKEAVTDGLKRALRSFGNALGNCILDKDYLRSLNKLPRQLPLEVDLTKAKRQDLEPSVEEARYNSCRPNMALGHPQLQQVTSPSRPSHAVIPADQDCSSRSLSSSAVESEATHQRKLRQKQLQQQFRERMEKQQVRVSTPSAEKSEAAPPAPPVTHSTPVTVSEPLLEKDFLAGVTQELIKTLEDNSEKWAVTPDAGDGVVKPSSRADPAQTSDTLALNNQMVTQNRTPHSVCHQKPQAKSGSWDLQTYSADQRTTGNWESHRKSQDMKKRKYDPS
An asterisk follows results filed as active; i = inactive; nt = no result shown. Sampled rows, rich in hits. Any-hit rate of the full collection: about 1.4%.

SMILES | ERAP1 HTS inh | GSIS activator | MLL AF4-AF9 inh | PGC1a acetyl inh | RAD54 branch | RAD52 inh
Oc1ccc(CN2CCC(Cc3ccccc3)CC2)c2cccnc12 | -9.6 | -45.2 | 76.1* | nt | nt | -1.7
Cc1ccc(NC(=O)C2CCCN2C(=O)c2cccs2)c(C)c1 (stereo not drawn) | 55.9* | 24.1 | 1.6 | nt | 5.5 | -10.7
NC(=O)COC(=O)c1ccccc1Oc1ccccc1 | nt | 46.4* | -1.1 | nt | nt | -15.4
CS(=O)(=O)Nc1ccc2c(c1)[C@@H]1C[C@@H](CC(=O)O)O[C@H](CO)[C@@H]1O2 | 1.3 | 22.3 | -3.7 | 3.2 | nt | -8.2
C[C@@H]1CN([C@@H](C)CO)C(=O)c2cccc(NC(=O)c3cnccn3)c2O[C@@H]1CN(C)Cc1ccc(Cl)c(Cl)c1 | -2.0 | -23.5 | 3.7 | -3.3 | 2.5 | -28.1
COC(=O)C1=C(C)N(Cc2cccc(C(F)(F)F)c2)C(=NCC2CC2)NC1c1cccc(C(F)(F)F)c1 (stereo not drawn) | -1.9 | 420.4* | 6.3 | nt | nt | -26.0
CN(C)CCNc1ccc2ncn3c4ccc(O)cc4c(=O)c1c23 | 33.3* | nt | 33.8* | nt | nt | i
C[C@H]1CC=CC[C@H](c2cccc(Cl)c2)NC(=O)[C@H](C)N(C)C(=O)c2ccccc2O1 (mixture of isomers) | nt | -3.2 | nt | nt | nt | nt
CC(C)(C)c1nc2ccccc2c2nnc(SCC(=O)Nc3nccs3)n12 | nt | 77.0* | nt | 4.3 | 10.3 | nt
Cc1ccc(CN(C(=O)c2cccs2)C2CCS(=O)(=O)C2)cc1 (stereo not drawn) | -0.1 | 57.0* | 1.5 | nt | -15.2 | -1.2
C[C@H](CO)N1C[C@H](C)[C@H](CN(C)S(=O)(=O)c2ccc(F)cc2)Oc2cc(C#Cc3ccc(F)cc3)ccc2S1(=O)=O | -0.9 | 0.1 | -2.6 | 4.9 | -17.9 | 4.4
CCN1CCN(S(=O)(=O)c2ccc(Cl)c(C(=O)NC3CCCC3)c2)CC1 | 1.3 | 2.7 | -13.6 | -8.2 | 1.9 | -6.2
CCSc1nnc(NC(=O)c2csc3c2CCCC3)s1 | nt | 119.5* | nt | nt | -20.5 | nt
C[C@H]1CN([C@@H](C)CO)C(=O)c2cccc(NC(=O)c3ccc(-c4nccs4)cc3)c2O[C@H]1CN(C)S(=O)(=O)c1ccc(Cl)cc1 | -0.1 | -8.8 | 0.1 | 7.6 | -0.1 | -2.1
COc1ccc(/C=C2\SC(=O)N(CCC(=O)Nc3ccccc3)C2=O)cc1OC | nt | 53.2* | nt | nt | nt | nt
Cc1cc(OCC(O)CNC(C)c2ccccc2)ccc1C(C)C (stereo not drawn) | -2.4 | 379.3* | 6.4 | 4.6 | 11.1 | 42.2
O=C(Nc1cccnc1Cl)C1=NN(c2ccccc2)C(=O)CC1 | -2.5 | 47.7* | 0.9 | -8.4 | -13.4 | -5.5
CCCNC(=O)NC[C@H]1CC[C@@H]2[C@@H](CN2S(=O)(=O)c2ccccc2[N+](=O)[O-])O1 | 2.7 | nt | -1.8 | nt | nt | -5.8
CN(C)CC(=O)N1CCCCN2[C@@H](CO)[C@@H](c3ccc(/C=C/c4ccccc4)cc3)[C@@H]2C1 | 0.3 | 7.2 | 3.8 | -26.8 | 20.0 | 70.5*
O=C(NN1CCCCC1)c1cnn2c(C(F)F)cc(-c3ccccc3)nc12 | 10.8 | 5.3 | -0.2 | nt | nt | -8.0
Cc1ccc(NC(=O)CN(C)C(=O)COc2cccc3cccnc23)cc1 | nt | 40.2* | nt | nt | nt | nt
CCCC(=O)Nc1ccc(N2CCN(S(C)(=O)=O)CC2)cc1 | nt | 52.5* | nt | nt | nt | nt
CCNC(=O)C[C@H]1CC[C@@H]2[C@@H](COc3ccc(NC(=O)Nc4cccc(F)c4)cc3C(=O)N2C)O1 | 0.9 | 4.4 | 2.5 | 3.9 | -12.9 | -7.4
O=C(C[C@@H]1C=C[C@H](NC(=O)CN2CCOCC2)[C@@H](CO)O1)NCCc1ccncc1 | -4.2 | -7.3 | -5.6 | 4.4 | nt | -18.8
CN(C)c1cccc(/C=C(\C#N)c2ccccc2)c1 | -1.9 | -1.8 | 26.4* | 4.3 | 0.1 | -18.8
SMILES | ERAP1 HTS inh | GSIS activator | MLL AF4-AF9 inh | PGC1a acetyl inh | RAD54 branch | RAD52 inh
Cc1cc(C)cc(NC(=O)Cc2ccc(-n3cccc3)cc2)c1 | nt | 53.9* | nt | 3.9 | -3.4 | nt
CCC(=O)N(C)C[C@H]1Oc2ncc(-c3ccc(C)cc3)cc2C(=O)N([C@H](C)CO)C[C@@H]1C | 4.0 | -2.8 | -8.5 | -6.3 | -10.7 | 5.3
CCOC(=O)Cc1nn(Cc2ccccc2)c(=O)c2ccccc12 | -0.5 | 88.7* | -2.0 | nt | nt | 2.9
COc1ccc(CCN(C)c2ncnc3sccc23)cc1OC | -0.8 | 20.4 | -1.6 | nt | nt | -10.5
N/C(=N\OC(=O)CCCOc1ccccc1)c1ccc([N+](=O)[O-])cc1 | 1.7 | 2.1 | -1.5 | 90.1* | nt | -14.0
CCN1CCN(CCNC(=O)c2ccc3c(c2)N(Cc2ccc(F)cc2)C(=O)/C(=C/c2ccccc2)S3)CC1 | 5.4 | 102.3* | 58.2* | -22.1 | 66.4* | 72.9*
CNc1nc(Sc2ccccc2)cc(C(F)(F)F)n1 | 2.3 | 51.3* | nt | nt | -1.2 | -2.5
COc1ccc2c(c1)CCc1cc(C(=O)O)sc1-2 | -7.1 | 64.9* | -35.5 | -3.0 | -7.1 | -9.7
O=C(CSc1ncccn1)N1CCN(S(=O)(=O)c2ccccc2)CC1 | nt | 50.7* | -21.5 | 11.0 | 0.4 | -9.0
CCOc1ccc2nc(C)cc(Nc3cccc([N+](=O)[O-])c3)c2c1 | 0.4 | nt | 3.1 | nt | nt | 12.0
O=C(O)C[C@H]1C=C[C@H](NC(=O)c2ccccc2F)[C@H](CO)O1 | nt | -9.3 | nt | 1.2 | nt | nt
C[C@H]1CN([C@@H](C)CO)C(=O)c2cc(/C=C/c3ccccc3)cnc2O[C@@H]1CN(C)Cc1ccccc1F | 0.1 | -19.0 | 24.6 | -3.1 | -16.7 | -12.0
O=C(NCCCN1CCOCC1)c1cc2c(=O)[nH]c3ccccc3c2s1 | 4.2 | 6.2 | nt | -13.8 | 23.3 | -215.2
C[n+]1ccccc1/C=C/c1ccc2ncccc2c1 | 40.3* | 12.5 | 0.2 | nt | 2.9 | 17.6
CCCCC(=O)Nc1ccc(N2CCN(S(C)(=O)=O)CC2)cc1 | nt | nt | nt | 2.1 | -5.9 | nt
COc1ccc(Br)cc1C(=O)Nc1cc(C)cc(C)c1 | nt | 81.7* | nt | -9.7 | -1.8 | nt
CCCOCc1ccc(O)c2ncccc12 | -0.1 | 16.1 | -2.9 | 7.5 | -16.8 | -2.6
COCCn1c(SCC(=O)Nc2cc(C)on2)nnc1-c1ccccc1 | -1.2 | 18.8 | 33.7* | -1.2 | 7.3 | -6.2
CCOC(=O)C1(Cc2cccc(Cl)c2)CCCN(C(=O)c2cccnc2)C1 (stereo not drawn) | -0.9 | -0.8 | 0.4 | 96.7* | nt | -18.1
CN(Cc1ccccc1)c1nc2c(c(=O)[nH]c(=O)n2C)n1Cc1ccccc1 | 0.5 | 69.8* | nt | nt | -11.2 | -6.8
COc1ccccc1NC(=O)Nc1nc(C(N)Cc2ccccc2)cs1 (stereo not drawn) | 2.0 | nt | 6.2 | -9.8 | 0.0 | -61.0
CCC(=O)Nc1ccc2c(c1)OC[C@@H](C)N(Cc1nccs1)C[C@H](C)[C@H](OC)CN(C)C2=O | 0.8 | -1.8 | -1.2 | -7.8 | -4.6 | -1.4
